Data on eight compounds can be found in ChEMBL document CHEMBL3988442, “University of Dundee, Small-Polar-MMV Screening Library” (2021).

Molecules are shown by their SMILES. For some of these results: Entries with a potency or affinity are not part of this list.

Common to all, as to set-up: scale not given: direction of the effect not stated beside the values
For test [1], the target named is Protein translocase subunit SecA (Escherichia coli (strain K12)) (UniProt P10408). The test is described as follows: Assay to Identify E. coli SecA ATPase Inhibitors. It counts as functional. The following applies: 30 µM.
In test [2] the target is T1, Ubiquitin-activating enzyme e1, putative (Leishmania donovani (strain BPK282A1)) (UniProt E9BSI1).
T1 sequence (whole entry): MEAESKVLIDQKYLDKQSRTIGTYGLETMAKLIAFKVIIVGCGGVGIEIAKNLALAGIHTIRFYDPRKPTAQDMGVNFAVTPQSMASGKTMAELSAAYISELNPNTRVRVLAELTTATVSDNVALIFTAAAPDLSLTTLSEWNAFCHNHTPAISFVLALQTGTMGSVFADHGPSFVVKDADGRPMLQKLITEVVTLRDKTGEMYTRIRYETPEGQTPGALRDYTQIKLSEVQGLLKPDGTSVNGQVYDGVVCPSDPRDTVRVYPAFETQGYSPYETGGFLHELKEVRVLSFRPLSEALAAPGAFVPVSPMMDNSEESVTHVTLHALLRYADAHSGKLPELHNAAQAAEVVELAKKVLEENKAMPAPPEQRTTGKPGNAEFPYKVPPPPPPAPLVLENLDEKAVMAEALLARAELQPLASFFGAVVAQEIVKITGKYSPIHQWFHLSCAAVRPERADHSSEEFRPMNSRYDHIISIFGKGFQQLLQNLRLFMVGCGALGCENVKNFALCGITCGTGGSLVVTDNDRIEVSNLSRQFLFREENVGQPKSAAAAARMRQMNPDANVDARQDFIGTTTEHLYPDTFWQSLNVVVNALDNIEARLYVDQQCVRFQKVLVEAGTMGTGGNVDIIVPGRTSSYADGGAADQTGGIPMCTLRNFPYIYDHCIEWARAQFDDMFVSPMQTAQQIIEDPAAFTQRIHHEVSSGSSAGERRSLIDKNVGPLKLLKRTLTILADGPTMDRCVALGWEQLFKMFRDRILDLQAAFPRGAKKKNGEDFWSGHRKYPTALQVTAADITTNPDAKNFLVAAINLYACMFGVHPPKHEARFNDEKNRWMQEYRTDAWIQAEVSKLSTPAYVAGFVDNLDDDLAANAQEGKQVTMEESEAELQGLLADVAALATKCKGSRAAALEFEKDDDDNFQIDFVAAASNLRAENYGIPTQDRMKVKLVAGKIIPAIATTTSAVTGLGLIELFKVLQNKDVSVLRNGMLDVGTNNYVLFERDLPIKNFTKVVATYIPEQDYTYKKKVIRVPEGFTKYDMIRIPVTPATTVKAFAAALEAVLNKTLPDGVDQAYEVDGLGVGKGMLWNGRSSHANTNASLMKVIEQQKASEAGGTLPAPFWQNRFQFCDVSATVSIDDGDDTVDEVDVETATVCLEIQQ
The test is described as follows: Leishmania donovani Ubiquitin Activating Enzyme (LdE1). It counts as functional. The following applies: 30 µM.

In test [3] the target is AMP-activated protein kinase, AMPK (Homo sapiens) (UniProt P54646+O43741+P54619+Q9UGJ0+Q9Y478+Q13131+Q9UGI9). In words: AMP-dependent Kinase enzyme assay. An in vitro enzyme assay that detects ADP turnover that is directly proportional to AMPK activity. This uses naive AMPK that is activated during the assay with MK-8722. It counts as functional. The following applies: 30 µM.

Test [4] deals with Sialic acid-binding Ig-like lectin 9 (Homo sapiens) (UniProt Q9Y336). In words: Hs-Siglec9 ALPHAscreen SOP 20170721. The following applies: 10 µM.
Another test relates to Trypanosoma cruzi. In words: Trypanosoma cruzi phosphomannomutase and mannose-1-phosphate guanylyltransferase assay. It counts as functional. The following applies: 10 µM.
For test [5], the target named is T2, Arginase-2, mitochondrial (Homo sapiens) (UniProt P78540).
T2 sequence (whole entry): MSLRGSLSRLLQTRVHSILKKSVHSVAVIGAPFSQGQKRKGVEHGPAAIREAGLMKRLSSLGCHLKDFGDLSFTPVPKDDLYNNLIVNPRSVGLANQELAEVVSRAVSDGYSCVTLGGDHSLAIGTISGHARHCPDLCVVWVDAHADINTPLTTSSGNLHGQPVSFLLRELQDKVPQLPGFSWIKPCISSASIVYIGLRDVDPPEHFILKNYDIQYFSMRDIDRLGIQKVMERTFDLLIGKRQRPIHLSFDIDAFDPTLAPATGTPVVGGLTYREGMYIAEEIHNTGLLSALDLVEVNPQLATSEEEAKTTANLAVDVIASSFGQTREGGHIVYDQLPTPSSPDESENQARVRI
The test is described as follows: in vitro enzyme assay to detect the production of urea directly proportional to the activity of Arginase II. Also: in the data most compounds retested in dose-response had high values. It counts as functional. As to conditions: 33.3 µM.

In test [6] the target is T3, Proteasome subunit beta (Trypanosoma cruzi) (UniProt O96673).
T3 sequence (whole entry): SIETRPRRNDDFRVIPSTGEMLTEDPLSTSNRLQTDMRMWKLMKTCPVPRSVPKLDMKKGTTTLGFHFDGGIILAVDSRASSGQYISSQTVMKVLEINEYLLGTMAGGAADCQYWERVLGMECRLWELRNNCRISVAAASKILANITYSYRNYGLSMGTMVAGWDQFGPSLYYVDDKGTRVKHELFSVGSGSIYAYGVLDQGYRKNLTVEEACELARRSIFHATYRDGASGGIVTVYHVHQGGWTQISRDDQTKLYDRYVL
The test is described as follows: Trypanosoma cruzi proteasome chymotrypsin-like activity (TcProtChymo) assay. Also: in the data most compounds retested in dose-response had high values. It counts as functional. As to conditions: 9.37 µM.

A further test is filed under the species Homo sapiens. In words: To identify inhibition of the IFN signalling (Jak-Stat) pathway via expression of an eGFP reporter gene under the control of an IFN-stimulated response element (ISRE) containing MxA promoter. It counts as functional. The following applies: 30 µM.
Test [7] deals with T4, Tyrosyl-tRNA synthetase, putative (Trypanosoma cruzi (strain CL Brener)) (UniProt Q4DSP6).
T4 sequence (whole entry): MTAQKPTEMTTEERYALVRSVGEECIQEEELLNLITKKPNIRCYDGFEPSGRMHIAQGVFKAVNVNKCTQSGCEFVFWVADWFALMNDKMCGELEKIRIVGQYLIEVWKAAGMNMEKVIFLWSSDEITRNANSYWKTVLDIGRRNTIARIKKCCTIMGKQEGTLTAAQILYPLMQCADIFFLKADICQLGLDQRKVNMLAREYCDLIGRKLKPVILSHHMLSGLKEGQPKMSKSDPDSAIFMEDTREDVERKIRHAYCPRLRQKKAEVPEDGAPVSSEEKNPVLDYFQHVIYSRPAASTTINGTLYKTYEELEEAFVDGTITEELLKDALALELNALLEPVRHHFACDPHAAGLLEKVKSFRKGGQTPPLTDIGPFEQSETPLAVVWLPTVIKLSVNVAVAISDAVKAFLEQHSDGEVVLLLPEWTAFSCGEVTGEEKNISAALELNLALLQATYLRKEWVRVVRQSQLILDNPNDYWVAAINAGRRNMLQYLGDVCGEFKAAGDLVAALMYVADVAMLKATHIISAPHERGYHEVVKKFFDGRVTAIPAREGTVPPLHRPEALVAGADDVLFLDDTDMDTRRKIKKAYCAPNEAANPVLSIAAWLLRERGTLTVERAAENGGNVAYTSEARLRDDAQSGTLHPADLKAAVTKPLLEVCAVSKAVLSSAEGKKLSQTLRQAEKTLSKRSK
The test is described as follows: Trypanosoma cruzi tyrosyl tRNA synthetase (TcYRS) _High Tyrosine SOP. Also: in the data most compounds retested in dose-response had high values. It counts as functional. The following applies: 30 µM.

Test [8] has as its target T4, Tyrosyl-tRNA synthetase, putative (Trypanosoma cruzi (strain CL Brener)). In words: Trypanosoma cruzi tyrosyl tRNA synthetase (TcYRS) SOP. As to conditions: 30 µM. It counts as functional.
For test [9], the target named is Chromo domain-containing protein 1 (Saccharomyces cerevisiae (strain ATCC 204508 / S288c) (Baker's yeast)) (UniProt P32657). The test is described as follows: ScCHD-1 Enzyme Inhibition Assay. Also: in the data most compounds retested in dose-response had high values. It counts as functional. The following applies: 30 µM.
Chain of Chromo domain-containing protein 1 (Saccharomyces cerevisiae (strain ATCC 204508 / S288c) (Baker's yeast)) (P32657 whole entry, the tested form may be a part): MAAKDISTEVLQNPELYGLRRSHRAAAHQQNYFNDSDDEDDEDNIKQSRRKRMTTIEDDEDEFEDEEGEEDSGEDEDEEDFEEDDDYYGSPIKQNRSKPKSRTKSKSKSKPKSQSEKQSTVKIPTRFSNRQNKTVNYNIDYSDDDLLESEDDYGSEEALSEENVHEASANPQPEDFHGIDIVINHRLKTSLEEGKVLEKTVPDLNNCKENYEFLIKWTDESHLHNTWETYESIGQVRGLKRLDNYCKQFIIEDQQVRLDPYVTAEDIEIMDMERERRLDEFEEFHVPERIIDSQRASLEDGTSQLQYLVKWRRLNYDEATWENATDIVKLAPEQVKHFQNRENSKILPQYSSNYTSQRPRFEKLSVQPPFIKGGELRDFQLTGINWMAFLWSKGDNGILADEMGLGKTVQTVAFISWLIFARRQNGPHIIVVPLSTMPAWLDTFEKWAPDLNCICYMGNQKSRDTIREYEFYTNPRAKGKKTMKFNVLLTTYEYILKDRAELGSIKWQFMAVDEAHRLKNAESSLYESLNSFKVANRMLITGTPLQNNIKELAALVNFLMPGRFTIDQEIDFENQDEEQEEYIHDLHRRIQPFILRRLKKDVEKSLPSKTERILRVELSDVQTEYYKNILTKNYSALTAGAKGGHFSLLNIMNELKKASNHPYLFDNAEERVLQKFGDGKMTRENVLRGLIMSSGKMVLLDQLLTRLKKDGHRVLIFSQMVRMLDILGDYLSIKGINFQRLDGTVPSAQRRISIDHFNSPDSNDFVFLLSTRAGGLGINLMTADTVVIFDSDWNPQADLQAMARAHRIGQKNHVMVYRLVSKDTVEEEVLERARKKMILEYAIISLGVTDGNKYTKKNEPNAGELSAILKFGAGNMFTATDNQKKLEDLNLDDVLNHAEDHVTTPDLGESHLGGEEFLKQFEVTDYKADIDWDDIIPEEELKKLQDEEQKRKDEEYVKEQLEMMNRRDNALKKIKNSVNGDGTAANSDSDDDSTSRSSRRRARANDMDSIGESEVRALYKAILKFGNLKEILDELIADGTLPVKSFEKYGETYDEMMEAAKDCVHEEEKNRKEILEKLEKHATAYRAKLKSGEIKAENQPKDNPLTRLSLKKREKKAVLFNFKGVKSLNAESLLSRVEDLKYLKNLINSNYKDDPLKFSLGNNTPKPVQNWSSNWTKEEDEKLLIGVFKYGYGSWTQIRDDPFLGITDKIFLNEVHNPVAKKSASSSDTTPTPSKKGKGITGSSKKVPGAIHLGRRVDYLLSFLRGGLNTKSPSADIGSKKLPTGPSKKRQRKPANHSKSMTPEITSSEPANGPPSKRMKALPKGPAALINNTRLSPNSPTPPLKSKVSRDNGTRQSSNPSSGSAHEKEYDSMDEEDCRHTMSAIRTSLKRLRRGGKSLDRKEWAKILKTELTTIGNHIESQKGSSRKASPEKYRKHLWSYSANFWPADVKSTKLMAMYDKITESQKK

Chain of Sialic acid-binding Ig-like lectin 9 (Homo sapiens) (Q9Y336 whole entry): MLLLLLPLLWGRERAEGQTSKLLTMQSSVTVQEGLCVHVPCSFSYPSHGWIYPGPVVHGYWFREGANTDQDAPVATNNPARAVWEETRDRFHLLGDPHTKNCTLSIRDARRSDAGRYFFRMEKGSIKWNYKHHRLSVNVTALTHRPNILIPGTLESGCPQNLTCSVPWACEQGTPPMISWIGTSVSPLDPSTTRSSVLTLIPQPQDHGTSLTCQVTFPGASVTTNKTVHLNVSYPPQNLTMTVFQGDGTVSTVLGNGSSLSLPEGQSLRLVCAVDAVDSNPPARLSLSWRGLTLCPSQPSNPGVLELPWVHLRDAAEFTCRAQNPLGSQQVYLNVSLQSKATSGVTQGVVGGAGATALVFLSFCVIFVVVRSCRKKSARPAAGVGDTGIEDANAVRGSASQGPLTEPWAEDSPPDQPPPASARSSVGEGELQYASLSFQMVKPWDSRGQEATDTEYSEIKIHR
Chain of Protein translocase subunit SecA (Escherichia coli (strain K12)) (P10408 whole entry): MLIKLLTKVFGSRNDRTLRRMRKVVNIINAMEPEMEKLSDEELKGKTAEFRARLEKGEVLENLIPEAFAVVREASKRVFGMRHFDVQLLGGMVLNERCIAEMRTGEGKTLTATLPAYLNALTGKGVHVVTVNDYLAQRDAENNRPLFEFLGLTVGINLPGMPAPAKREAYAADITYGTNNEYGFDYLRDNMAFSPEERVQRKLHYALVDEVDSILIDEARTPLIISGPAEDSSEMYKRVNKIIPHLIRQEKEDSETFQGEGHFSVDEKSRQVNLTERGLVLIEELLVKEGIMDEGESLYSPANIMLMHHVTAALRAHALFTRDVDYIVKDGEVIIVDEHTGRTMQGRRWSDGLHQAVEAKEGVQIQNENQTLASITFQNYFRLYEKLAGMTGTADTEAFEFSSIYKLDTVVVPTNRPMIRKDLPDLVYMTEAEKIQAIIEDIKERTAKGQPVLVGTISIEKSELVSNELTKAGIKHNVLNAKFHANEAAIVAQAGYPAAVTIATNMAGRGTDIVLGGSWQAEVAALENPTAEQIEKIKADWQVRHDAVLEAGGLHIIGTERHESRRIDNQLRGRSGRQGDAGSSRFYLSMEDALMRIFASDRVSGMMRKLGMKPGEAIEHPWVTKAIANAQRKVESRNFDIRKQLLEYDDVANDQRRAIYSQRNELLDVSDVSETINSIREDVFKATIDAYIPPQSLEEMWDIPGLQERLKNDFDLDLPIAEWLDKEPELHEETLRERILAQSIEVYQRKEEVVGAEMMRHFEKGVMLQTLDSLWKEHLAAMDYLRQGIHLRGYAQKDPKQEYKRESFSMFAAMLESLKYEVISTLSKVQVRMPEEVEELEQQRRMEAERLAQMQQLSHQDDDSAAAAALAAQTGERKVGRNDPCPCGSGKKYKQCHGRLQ

Take `Cc1ccc(CN2CCOC3(COCCN(CCN(C)C)C3)C2)o1` (stereo not drawn): the Percent Effect was -3.53% in test [1]; 5.33% in test [2]; 9.65% in [3]; 0.443% in test [4]; 1.18% with Trypanosoma cruzi; -0.699% in test [5]. Moreover, the Percent Effect in [6] was 14%; in the test listed under Homo sapiens, 3.66%; in test [7], 8.51%; in test [8], 19.2%; in [9], -3.31%.
Take `Cc1ncc2c(n1)CCN(C(=O)Cc1c(C)noc1C)C2`: the Percent Effect in test [1] is -8.55%; in test [2] it was 13.2%; in test [3] it was -4.54%; in [4] it was 7.88%; in the test with Trypanosoma cruzi, 9.62%; in test [5] it was -1.44%. The Percent Effect in [6] is 8.21%; in the test listed under Homo sapiens, -0.465%; in [7], 9.36%; in test [8], 18.5%; in test [9] it was -7.72%.
As for `O=C(NCc1cccnc1-n1cccn1)C1CC(=O)N(CC2CC2)C1` (stereo not drawn), the Percent Effect was 1.42% in [1]; -2.6% in test [2]; 12.9% in [3]; -3.81% in test [4]; -3.43% in the test with Trypanosoma cruzi; 7.37% in [5]. The Percent Effect in test [6] was 2.99%; in the test filed under Homo sapiens, 18.6%; in test [7], -0.952%; in test [8], -2.35%; in test [9], -13.5%.
With `O=C(NCC1CC1)[C@@H]1CCO[C@@H]2CCN(Cc3ccco3)C[C@H]21`, the Percent Effect in test [1] is -1.9%; in [2] it was -2.67%; in [3] it was 1.99%; in [4], -4.47%; in the test on Trypanosoma cruzi, -2.9%; in [5], -55.7%. Further, the Percent Effect was -1.2% in test [6]; 5.41% in the test filed under Homo sapiens; -3.12% in [7]; -10% in test [8]; -0.123% in test [9].
For the compound `CC(C)c1nc(CN(C)C2CCN(CC(F)(F)F)C2)no1` (stereo not drawn), the Percent Effect was -5.29% in test [1]; 5.48% in [2]; -3.78% in test [3]; -4.08% in [4]; -0.588% in the test on Trypanosoma cruzi; 2.73% in test [5]. The Percent Effect in test [6] is 6.57%; in the test filed under Homo sapiens, -2.57%; in test [7] it was 4.3%; in test [8], 10%; in [9], -1.35%.
Consider `CN(C)C(=O)N1CCN(CCn2nc3ccccn3c2=O)CC1`, for which the Percent Effect in [1] was 0.243%; in test [2], 7.89%; in test [3], 0.915%; in test [4], -3.62%; with Trypanosoma cruzi, -6.13%; in [5] it was 0%. For the same compound, the Percent Effect in [6] is 20.8%; in the test filed under Homo sapiens, 3.27%; in [7] it was 6.38%; in [8], 5.2%; in [9], -5.93%.
Turning to `COCCN(Cc1ccc(F)cc1Cl)C(=O)c1ccc(=O)[nH]n1`, the Percent Effect was -4.94% in [1]; 6.94% in test [2]; -10.2% in test [3]; 29.6% in test [4]; 4.37% in the test with Trypanosoma cruzi; 6.18% in test [5]. In addition, the Percent Effect in [6] is 10.3%; in the test listed under Homo sapiens, -2.22%; in test [7], 2.1%; in test [8], 5.13%; in [9] it was -5.81%.
`COc1ccc(-n2cnnc2SCCC#N)cn1`: the Percent Effect in test [1] is -2.65%; in test [2], 8%; in [3] it was 0.911%; in test [4], 11.1%; with Trypanosoma cruzi it was 4.38%; in test [5] it was 18.2%. The Percent Effect is 11.3% in test [6]; -11.2% in the test listed under Homo sapiens; 6.01% in test [7]; 21% in test [8]; -6.98% in [9].
